Inconclusive results are not listed. Entries that show only a call come without a potency. The source made the active and inactive calls. The call rests on the fitted dose curve; in most records, active means well fitted inhibition curve with a large enough effect in the signal ratio in the repeat runs (not every such curve was filed as active); inconclusive means weak or mixed curves, or effect the other way; inactive means no such curve, though single readings can be large or run the other way; the % refers to the signal ratio.
Each compound was assayed against Glucocorticoid receptor (Homo sapiens) (UniProt P04150) (assay: qHTS assay to identify small molecule antagonists of the glucocorticoid receptor (GR) signaling pathway (AID 720692)). Settings: GR-bla HeLa, beta-lactamase FRET ratio, dexamethasone-stimulated, 18 h; series mostly up to 58.5 µM.
Glucocorticoid receptor (Homo sapiens), sequence (P04150 whole entry, looked up): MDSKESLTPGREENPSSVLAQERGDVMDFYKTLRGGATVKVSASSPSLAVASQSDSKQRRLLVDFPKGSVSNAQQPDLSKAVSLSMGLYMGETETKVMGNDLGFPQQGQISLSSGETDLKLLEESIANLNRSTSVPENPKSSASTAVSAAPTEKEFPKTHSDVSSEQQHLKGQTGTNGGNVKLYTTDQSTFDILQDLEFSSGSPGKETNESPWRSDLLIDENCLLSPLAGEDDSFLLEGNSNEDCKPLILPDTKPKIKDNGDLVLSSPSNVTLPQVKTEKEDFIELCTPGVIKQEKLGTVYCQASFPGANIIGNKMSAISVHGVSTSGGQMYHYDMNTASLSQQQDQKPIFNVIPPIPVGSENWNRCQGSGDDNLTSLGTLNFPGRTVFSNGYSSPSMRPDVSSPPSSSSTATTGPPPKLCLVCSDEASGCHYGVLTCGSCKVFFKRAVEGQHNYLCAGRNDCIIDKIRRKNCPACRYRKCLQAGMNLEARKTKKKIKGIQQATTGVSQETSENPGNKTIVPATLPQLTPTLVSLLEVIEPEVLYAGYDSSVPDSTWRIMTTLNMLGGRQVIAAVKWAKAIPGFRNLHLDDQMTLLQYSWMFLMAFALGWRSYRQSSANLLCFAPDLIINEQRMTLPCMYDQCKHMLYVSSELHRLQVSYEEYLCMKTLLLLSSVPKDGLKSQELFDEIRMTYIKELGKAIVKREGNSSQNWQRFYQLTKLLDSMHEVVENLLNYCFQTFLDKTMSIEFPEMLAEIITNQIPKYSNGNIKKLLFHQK
Summary of the method: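 Inhibition of glucocorticoid signalling is measured in HeLa cells with a GRE-controlled beta-lactamase reporter; cells are co-treated with compound and 5 nM dexamethasone (final) for 18 h before FRET substrate readout.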
Potency means the concentration at half of the fitted maximal effect.

**Q.** CN1CC(=O)N2[C@H](c3ccc4c(c3)OCO4)c3[nH]c4ccccc4c3C[C@@H]2C1=O was tested. Which Potency did it give?
**A.** Its Potency is “inactive”.

**Q.** N#CCCN(CCO)CCO was tested. Which Potency did it give?
**A.** Its Potency is “inactive”.

**Q.** CCOC(=O)C1=C(C)NC(C)=C(C(=O)OC)C1c1cccc(Cl)c1Cl (stereo unspecified) was tested. Which Potency did it give?
**A.** Its Potency is 10.7 µM (active).

**Q.** CCC(C)COC(C)=O (stereo unspecified) was tested. Which Potency did it give?
**A.** The Potency was “inactive”.

**Q.** For CCCCC(CC)COP(=O)(O)O (stereo unspecified), which Potency is on record?
**A.** The Potency was 49.8 µM (active).

**Q.** Which Potency does the source give for O=C(CCCN1CC=C(n2c(=O)[nH]c3ccccc32)CC1)c1ccc(F)cc1 here?
**A.** The Potency was “inactive”.

Source: PubChem BioAssay (Tox21)
